Activity calls are given as the source filed them.
Experiments:
[1] = test system: Human papillomavirus type 1a protein E7 (residues 44-93); assay: HPV1a E7 fragment binders on microarrays, primary screen, biochemical, small-molecule microarray, residues 44-93, 635 nm fluorescence (AID 1108); conditions: small-molecule microarray binding, fluorescence 635 nm; higher = more signal;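 note: E7 fragment applied at 1 µg/mL in TBST for 1 h at 4 C; score combines spot fluorescence with its signal to noise ratio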
[2] = modulators of HCV replicon luciferase signal, primary screen, HCV replication inhibitor project, Huh7 cells, luciferase reporter (AID 1109); conditions: 48 h, higher = more signal;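 note: huh7 hepatoma cells harbouring a luciferase neomycin HCV replicon reporter; luciferase luminescence as measure of HCV replicon replication; test concentration not given here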
[3] = target: Left-right determination factor 2 (Homo sapiens) (UniProt O00292); assay: LEFTY2 binders on small-molecule microarrays, primary screen, biochemical, small-molecule microarray, 635 nm fluorescence scan (AID 1110); conditions: LEFTY2 binding, higher = more signal
[4] = target: Calmodulin-1 (Homo sapiens) (UniProt P0DP23); assay: CALM1 binders on microarrays, EGTA buffer, profiling panel, biochemical, small-molecule microarray, Cy5-labelled CALM1 (AID 1111); conditions: Cy5-CALM1 binding fluorescence, higher = more signal;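 note: labelled calmodulin applied in Tris saline Tween buffer holding calcium plus EGTA and DTT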
[5] = target: Calmodulin-1 (Homo sapiens) (UniProt P0DP23); assay: calcium-bound CALM1 binders on microarrays, profiling panel, artefact control for SMM control-protein annotation, biochemical, small-molecule microarray, Cy5-labelled CALM1, plus calcium (AID 1112); conditions: Cy5-CALM1 binding fluorescence, higher = more signal;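 note: score merges spot fluorescence with signal to noise from triplicate slides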
[6] = small-molecule microarray binders of probe aWnt5a, primary screen, biochemical, biotinylated probe, 635/667 nm fluorescence (AID 1113); conditions: higher = more signal;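 note: score merges 667 nm fluorescence intensity with signal-to-noise per printed feature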
[7] = small-molecule microarray binders of probe aShh, primary screen, biochemical, biotinylated probe, 635/667 nm fluorescence (AID 1114); conditions: higher = more signal;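 note: probe is biotin-labelled aShh protein from a stem cell growth factor screen; measures binding of labelled protein to compounds printed on the slide; score merges feature fluorescence at 667 nm with signal-to-noise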
[8] = small-molecule microarray binders of probe aNog, primary screen, biochemical, biotinylated probe, 635/667 nm fluorescence (AID 1115); conditions: higher = more signal;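 note: probe is biotinylated aNog protein used at 0.15 µg/mL for 1 h at 4 C; z-score combines 667 nm fluorescence of each spot with its signal to noise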
[9] = target: Torsin-1A-interacting protein 1 (Homo sapiens) (UniProt Q5JTV8); assay: LAP1 binders from COS7 cell lysate, primary screen, small-molecule microarray, 635/667 nm fluorescence (AID 1116); conditions: COS7-hLAP1 lysate binding, 635 nm fluorescence, higher = more signal
[10] = target: Alpha-bungarotoxin (Bungarus multicinctus) (UniProt P60615); assay: alpha-bungarotoxin binders on microarray, profiling panel, artefact control for SMM control protein annotation, biochemical, small-molecule microarray, Alexa647 label, 635/667 nm fluorescence (AID 1117); conditions: alpha-BTX-A647 binding fluorescence, higher = more signal
Albumin (Bos taurus) = Albumin (Bos taurus) (UniProt P02769); assay: bovine serum albumin binders on microarray, profiling panel, artefact control for SMM control protein annotation, biochemical, small-molecule microarray, Alexa647 label, 635/667 nm fluorescence (AID 1118); conditions: BSA-A647 binding, fluorescence 635 nm, higher = more signal;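 note: score merges 667 nm emission intensity and signal-to-noise per printed compound spot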
[11] = small-molecule microarray binders of probe aXIP, primary screen, biochemical, NeuroSMM set, 635/667 nm fluorescence (AID 1119); conditions: higher = more signal, called active from +8 up or from −8 down;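 note: probe is the protein aXip251-270 applied at 1 µg/mL to compound-printed slides; binding of probe to printed compounds measured as 667 nm fluorescence plus signal to noise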
[12] = small-molecule binders of probe aNOTCH3, primary screen, biochemical, small-molecule microarray, 635/667 nm fluorescence (AID 1120); conditions: higher = more signal;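 note: probe is a biotin-tagged antibody raised against NOTCH3 rather than NOTCH3 protein; score merges spot fluorescence near 667 nm with spot signal to noise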
[13] = small-molecule binders of probe aNOTCH2, primary screen, biochemical, small-molecule microarray, 635/667 nm fluorescence (AID 1121); conditions: higher = more signal;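 note: score merges feature fluorescence read at 667 nm with its signal to noise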
[14] = target: Carbonic anhydrase 2 (Homo sapiens) (UniProt P00918); assay: CAII small-molecule binders, profiling panel, biochemical, small-molecule microarray, Alexa647-labelled CAII (AID 1122); conditions: CAII-A647 binding fluorescence, higher = more signal
[15] = COS7 lysate on small-molecule microarray, probe aHis, 635 nm (AID 1123); conditions: COS7 cell lysate, fluorescence, higher = more signal;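 note: z-score combines 667nm fluorescence intensity with signal-to-noise per printed compound spot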
[16] = compound binding in COS7 lysate, probe aLAP1, primary screen, cell lysate, small-molecule microarray (AID 1124); conditions: probe aLAP1, fluorescence, higher = more signal;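 note: lysate comes from COS7 cells expressing LAP1 and is applied at 0.3 µg/mL; score merges spot fluorescence near 667 nm with signal-to-noise over triplicate slides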
Sam68 (KHDRBS1) = assay: Sam68 small-molecule binders, primary screen, biochemical, small-molecule microarray, 635 nm fluorescence (AID 1125); conditions: small-molecule microarray binding, higher = more signal;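 note: score merges 667 nm channel intensity with signal to noise over triplicate slides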
[17] = test system: Chordin-like protein 2 (CHRDL2); assay: CHRDL2 small-molecule binders, primary screen, biochemical, small-molecule microarray, 635 nm fluorescence (AID 1126); conditions: small-molecule microarray binding, fluorescence 635 nm; higher = more signal;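 note: printed compound slides probed with Chrdl2 protein at 4 µg/mL for 1 h at 4 C; score merges 667 nm emission intensity with signal to noise over three replicate slides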
[18] = target: Concanavalin-A (Canavalia ensiformis) (UniProt P02866); assay: ConA small-molecule binders, primary screen, artefact control for SMM control protein annotation, biochemical, small-molecule microarray, Alexa647 label, 635 nm (AID 1127); conditions: ConA-A647 binding fluorescence, higher = more signal;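 note: z combines 667 nm emission intensity with signal-to-noise across three replicate slides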
Sequence of Concanavalin-A (Canavalia ensiformis) (P02866 whole entry, looked up): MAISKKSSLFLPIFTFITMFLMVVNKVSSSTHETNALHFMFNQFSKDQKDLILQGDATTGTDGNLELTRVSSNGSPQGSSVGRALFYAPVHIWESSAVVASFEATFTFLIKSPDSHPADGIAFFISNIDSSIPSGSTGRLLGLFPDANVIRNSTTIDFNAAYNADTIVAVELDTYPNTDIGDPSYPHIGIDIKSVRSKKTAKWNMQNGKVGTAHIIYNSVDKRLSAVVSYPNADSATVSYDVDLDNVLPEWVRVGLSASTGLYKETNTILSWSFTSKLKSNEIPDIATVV

Sequence of Albumin (Bos taurus) (P02769 whole entry, looked up): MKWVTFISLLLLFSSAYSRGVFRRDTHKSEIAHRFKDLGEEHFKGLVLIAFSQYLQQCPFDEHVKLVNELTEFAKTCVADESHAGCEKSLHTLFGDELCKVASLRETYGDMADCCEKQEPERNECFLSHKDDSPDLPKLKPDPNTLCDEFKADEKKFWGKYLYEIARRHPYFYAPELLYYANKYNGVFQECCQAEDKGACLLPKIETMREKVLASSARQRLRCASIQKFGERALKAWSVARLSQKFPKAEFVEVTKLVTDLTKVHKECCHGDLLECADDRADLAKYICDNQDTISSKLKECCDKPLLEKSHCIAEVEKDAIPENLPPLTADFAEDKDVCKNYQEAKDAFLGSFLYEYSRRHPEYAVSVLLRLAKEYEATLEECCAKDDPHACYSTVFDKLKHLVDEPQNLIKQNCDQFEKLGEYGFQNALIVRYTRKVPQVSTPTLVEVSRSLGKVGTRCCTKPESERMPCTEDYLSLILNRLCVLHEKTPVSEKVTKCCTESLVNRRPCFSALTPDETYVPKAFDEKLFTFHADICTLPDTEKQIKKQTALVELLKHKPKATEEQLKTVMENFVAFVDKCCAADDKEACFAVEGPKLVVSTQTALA
Sequence of Left-right determination factor 2 (Homo sapiens) (O00292 whole entry, looked up): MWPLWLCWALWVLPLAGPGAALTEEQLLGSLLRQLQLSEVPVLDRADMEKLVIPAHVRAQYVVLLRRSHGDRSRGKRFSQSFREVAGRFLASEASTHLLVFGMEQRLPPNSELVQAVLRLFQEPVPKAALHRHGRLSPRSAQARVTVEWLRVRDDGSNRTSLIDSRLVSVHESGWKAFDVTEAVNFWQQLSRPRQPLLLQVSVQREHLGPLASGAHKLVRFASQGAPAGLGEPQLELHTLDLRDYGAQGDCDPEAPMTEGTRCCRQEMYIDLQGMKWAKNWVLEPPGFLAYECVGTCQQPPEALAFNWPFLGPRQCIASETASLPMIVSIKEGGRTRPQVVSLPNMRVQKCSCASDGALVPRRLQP
Sequence of Alpha-bungarotoxin (Bungarus multicinctus) (P60615 whole entry, looked up): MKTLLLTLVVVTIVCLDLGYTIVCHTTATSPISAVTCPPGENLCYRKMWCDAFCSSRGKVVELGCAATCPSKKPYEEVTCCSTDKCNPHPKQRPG
Sequence of Torsin-1A-interacting protein 1 (Homo sapiens) (Q5JTV8 whole entry, looked up): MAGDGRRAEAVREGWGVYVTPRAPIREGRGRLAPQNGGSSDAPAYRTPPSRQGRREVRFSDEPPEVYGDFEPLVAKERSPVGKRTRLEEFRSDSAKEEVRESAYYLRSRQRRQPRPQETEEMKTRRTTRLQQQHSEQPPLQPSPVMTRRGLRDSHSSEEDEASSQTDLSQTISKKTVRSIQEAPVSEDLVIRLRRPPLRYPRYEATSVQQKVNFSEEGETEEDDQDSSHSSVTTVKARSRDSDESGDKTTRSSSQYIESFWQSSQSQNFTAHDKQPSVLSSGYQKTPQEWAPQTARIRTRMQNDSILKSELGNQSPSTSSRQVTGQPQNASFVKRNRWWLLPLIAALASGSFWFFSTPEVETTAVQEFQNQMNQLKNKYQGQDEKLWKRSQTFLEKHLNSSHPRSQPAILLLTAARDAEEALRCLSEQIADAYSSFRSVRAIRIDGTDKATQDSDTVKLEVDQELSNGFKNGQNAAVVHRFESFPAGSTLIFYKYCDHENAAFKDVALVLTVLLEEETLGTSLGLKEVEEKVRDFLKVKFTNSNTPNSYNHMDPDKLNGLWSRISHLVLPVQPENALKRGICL

| SMILES | composite z-score [1] | z-score [2] | composite z-score [3] | composite z-score [4] | composite z-score [5] | composite z-score [6] | composite z-score [7] | composite z-score [8] | composite z-score [9] | composite z-score [10] | composite z-score (Albumin (Bos taurus)) | composite Z-score [11] | composite z-score [12] | composite z-score [13] | composite z-score [14] | composite z-score [15] | composite z-score [16] | composite z-score (Sam68 (KHDRBS1)) | composite z-score [17] | composite z-score [18] |
| --- | --- | --- | --- | --- | --- | --- | --- | --- | --- | --- | --- | --- | --- | --- | --- | --- | --- | --- | --- | --- |
| CCC=CCCC(OC(=O)c1ccc(Br)cc1)C1=CCCCC1=O (stereo not given) | 1.17 | -2.38 | 0.664 | -1.06 | -1.54 | -0.0512 | -0.124 | -0.198 | 0.221 | 0.654 | 0.231 | -0.0549 (inactive) | 0.0836 | -0.102 | 0.696 | 0.678 | 0.0079 | 0.776 | 1.02 | -0.297 |
| COC(=O)CC=C[C@@H](C)[C@@H]1C=C[C@H](O)[C@@H](CO)O1 | 0.0429 | -0.0733 | 0.43 | 0.367 | -0.818 | -0.154 | 0.647 | -0.546 | 0.297 | -0.139 | 0.0642 | 0.0543 (inactive) | -0.364 | -0.0717 | -0.184 | 0.189 | -0.171 | -0.111 | 0.951 | -0.379 |
| CC(CCN1CCCCc2nc(C)c(C)cc21)=NO[C@H](C)c1cn([C@H](CO)Cc2ccccc2)nn1 | 0.0596 | -1.13 | 0.708 | -0.418 | -0.763 | 0.103 | 0.163 | -0.208 | 0.488 | -0.276 | 0.583 | 0.26 (inactive) | -0.0076 | -0.135 | -0.274 | 0.558 | -0.129 | 0.321 | 1.32 | 0.0631 |
| COC(=O)CC=C[C@@H](C)[C@@H](C=NOC(C)CN1CCCc2nc(C)c(C)cc21)OC (stereo not given in full) | 0.633 | -0.256 | 0.517 | 0.539 | -0.733 | 0.133 | -0.223 | -0.291 | 0.106 | 1.43 | 0.0374 | 0.0236 (inactive) | 0.0833 | -0.176 | -0.0864 | 0.132 | -0.201 | 0.263 | 0.377 | 0.458 |
| Cc1ccc(S(=O)(=O)OC[C@H]2CN3[C@H](c4ccc(Br)cc4)[C@@H](C)CC[C@H]3C(=O)O2)cc1 | 0.226 | -1.02 | 0.119 | 0.946 | -0.265 | -0.0462 | 0.0141 | -0.12 | 0.0859 | 0.934 | 0.122 | -0.446 (inactive) | -0.0918 | -0.147 | 0.366 | 0.393 | 0.0759 | 0.893 | 0.0388 | 0.818 |
| CCOC(=O)[C@H](CC(C)C)NC(=O)CCC1CC(OC(=O)NCc2cccc3ccccc23)CC2(CCCC(COC(=O)NCC3CCCCC3)O2)O1 (stereo not given in full) | 1.31 | -1.93 | 0.559 | 0.162 | -0.376 | -0.0792 | -0.2 | -0.256 | 0.158 | 0.742 | 0.14 | 0.526 (inactive) | 0.0311 | -0.0896 | 0.392 | 0.0741 | -0.0193 | 1.29 | 0.32 | 1.08 |
| CC[C@@H](c1ccccc1)n1c(=O)n2n(c1=O)[C@H]1[C@H](O)[C@@H]3O[C@@H]3C(=NOC[C@@H](O)COCc3ccco3)[C@H]1CC2 | -0.629 | -2.55 | 0.0632 | -1.26 | -1.51 | -0.145 | -0.276 | 0.618 | -0.298 | -0.201 | -0.368 | 0.615 (inactive) | -0.232 | -0.133 | 0.04 | -0.997 | -0.955 | -0.758 | 0.726 | -0.757 |
| O=C1C=C[C@@H](O)[C@@H]2[C@@H]3C(=O)N(C[C@@H]4CCCO4)C(=O)[C@@H]3CC[C@@H]12 | 0.0168 | -0.848 | 0.449 | -0.202 | -0.78 | -0.124 | 0.111 | -0.176 | 0.206 | 0.33 | 0.0654 | 0.681 (inactive) | -0.125 | -0.112 | -0.121 | -0.17 | 0.421 | 0.258 | 0.458 | 0.332 |
| COc1ccc(O[C@H]2C=C[C@@H](c3ccccc3)O[C@@H]2COC(=O)CCC(C)=NOC[C@@H](O)[C@H]2O[C@@H]3OC(C)(C)O[C@@H]3[C@H]2O)cc1 | 1.07 | -0.0939 | 0.706 | -0.166 | -0.627 | 0.0001 | -0.291 | -0.232 | 0.419 | 0.0391 | -0.0217 | -0.212 (inactive) | -0.0284 | -0.101 | 0.325 | 0.337 | -0.123 | 1.01 | 0.728 | 0.249 |
| CCOC(=O)[C@H](CC(C)C)NC(=O)CCC1CC(OC(=O)NCc2cccc3ccccc23)CC2(CCCC(COC(=O)NCCC(C)C)O2)O1 (stereo not given in full) | 0.15 | 0.502 | 0.443 | 0.18 | -0.703 | -0.0529 | -0.182 | -0.32 | 0.165 | 0.503 | 0.352 | -0.136 (inactive) | -0.147 | -0.153 | 0.562 | 0.795 | -0.104 | -0.0361 | 0.443 | 0.0178 |
| C=CC1=C[C@H](O)[C@@H]2O[C@@H]2C12OCCCO2 | 0.304 | -0.876 | 0.152 | -0.396 | -1.05 | -0.105 | -0.381 | -0.165 | 0.169 | 0.43 | -0.728 | -0.174 (inactive) | -0.131 | -0.0878 | 0.0206 | -0.281 | -0.115 | 0.372 | 0.202 | 0.337 |
